# Laboratory results from PubChem BioAssay AID651965 (National Center for Advancing Translational Sciences (NCATS), 2013).
# Out of some 340,000 compounds screened, about 6,400 (1.9%) were called active. Not shown: some 4% with an inconclusive outcome. For the sample, actives were picked, then their nearest neighbours and some compounds at random. Values without a mark were called inactive. Calls come from the whole dose curve; as a rule, active = well fitted falling curve with a large enough effect; inconclusive = small, poorly fitted or top-dose-only effect; inactive = no such curve, though single readings can be large or run the other way.
# Target: ATP-dependent Clp protease proteolytic subunit (Bacillus subtilis (strain 168)) (UniProt P80244)
# Assay: qHTS Assay for Activators of ClpP; note: the source files actives as falling curves though it sought activators and does not explain the sign; nearly all actives have a fitted effect of over 65% in size
# Settings: purified B. subtilis ClpP, FRET peptide cleavage, 20 min; series mostly up to 57.5 µM; activity change, negative = active: at the top concentration
# Summary of the method: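 ClpP 10 microg/mL final, pH 8 Tris/KCl buffer with BSA, glycerol, Tween-20; compound pinned in; FRET-FV substrate; RT 20 min; Ex320/Em430; ΔFRET vs ADEP 5.8 microM, DMSO, no enzyme.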
# Potency is the fitted concentration of half-maximal effect.
SMILES,"activity change, negative = active",Potency
CC(C)CCN(C(=O)Nc1ccc(Cl)c(Cl)c1)C(C)c1cccs1 (stereo unspecified),-0.0691%,
Cc1ccc(S(=O)(=O)N[C@H]2CCC[C@@H]2O)cc1,0.149%,
O=C(Nc1ccn(Cc2ccccc2F)n1)c1ccc(COc2ccc(Cl)cc2Cl)o1,-17.4%,
COc1ccc(-c2cn3c(n2)sc2cc(C(=O)Nc4ccc(F)cc4)ccc23)cc1,-23.9%,
Cc1cccc(C)c1NC(=O)C(c1ccc(C(F)(F)F)cc1)n1c(=O)c(-c2ccco2)nc2ccccc21 (stereo unspecified),4.32%,
CN(C)c1ccc(/C=N/NC(=O)c2ccc(Cn3cc(Br)cn3)o2)cc1,-1.66%,
O=C(Nc1cccc2ccccc12)c1[nH]c(-c2ccccc2)c2c1C(=O)N(C1CC1)C2=O,1.62%,
O=C(COC(=O)CCCN1C(=O)c2cccc3cccc(c23)C1=O)NC1CCS(=O)(=O)C1 (stereo unspecified),,31.6 µM (active)
COc1cc2c(=O)n(C)c3ccccc3c2cc1OC,-13.6%,
COc1ccc(S(=O)(=O)NC(=O)C2(C)CCN2C(=O)COc2ccc(Cl)cc2)cc1 (stereo unspecified),-0.2%,
Cc1cc(C)n2c(NCc3ccccc3)c(CC(C)C)nc2n1,-1.15%,
COc1cc(F)ccc1-c1cc(C(=O)NCC2CCCCC2)[nH]n1,-1.75%,
COc1cccc(NC(=O)CSc2nnc(-c3cccnc3)o2)c1,-1.16%,
Cc1cccc(C(=O)Nc2ccccc2-c2nnn(CC(=O)Nc3ccc4c(c3)OCCO4)n2)c1,3.15%,
COc1cc(NC(=O)c2cc(-c3ccc(F)cc3OC(C)C)n[nH]2)cc(OC)c1OC,-3.06%,
O=S(=O)(c1ccc(F)cc1)n1ccc(-c2cnc(-c3ccccc3)s2)n1,,20 µM (active)
CN(C)CCNC(=O)c1cccc(-c2cnc3c(NC=O)cc(-c4cccc(C(F)(F)F)c4)cn23)c1,-17.7%,
Cc1occc1C(=O)Nc1cccc(S(=O)(=O)N2CCOCC2)c1,1.54%,
COc1cc(CNc2ncnc3c2ncn3[C@H]2CN(Cc3cccs3)C[C@@H](CO)O2)cc(OC)c1OC,-1.33%,
COCCn1c(SCC(=O)Nc2ccc(F)cc2F)nc2c(c1=O)SCC2,1.65%,
O=C(Nc1cccc(NC(=O)N2CCN(c3ccccc3)CC2)c1)N1CCN(c2ccccc2)CC1,-1.46%,
CCCCN1CC(N2CCN(Cc3cccc(C)c3)CC2)CS1(=O)=O (stereo unspecified),0.479%,
O=[N+]([O-])c1cc(C(F)(F)F)ccc1NN=C1CCCC1,,31.6 µM (active)
CSc1ccccc1-c1nnc(-c2ccc(Cl)cc2)o1,,31.6 µM (active)
CN1OC[C@@H]2CN(C(=O)C(C)(C)C)[C@H](c3ccc(-n4ccnc4)cc3)C[C@@H]21,-0.0839%,
CCOc1ccc(-c2nnc(-c3ccco3)o2)cc1,,8.91 µM (active)

SMILES,"activity change, negative = active",Potency
Cc1ccc2c(CN3CCN(S(=O)(=O)c4ccccc4C(F)(F)F)CC3)cc(=O)oc2c1,-9.85%,
Cc1nn(-c2ccccn2)c2c1C(c1ccncc1)C1=C(CC(C)(C)CC1=O)N2 (stereo unspecified),,31.6 µM (active)
COc1ccc(C(=O)N2CCCCC2c2cc(C(=O)Nc3ccccc3)no2)cc1 (stereo unspecified),-1.69%,
Cc1nc2sccn2c(=O)c1S(=O)(=O)NCCc1ccccc1,4.27%,
O=C1COc2ccc(-c3csc(-c4ccc(Cl)cc4)n3)cc2N1,3.36%,
CN(C(=O)COC(=O)Cc1ccccc1[N+](=O)[O-])C1CCS(=O)(=O)C1 (stereo unspecified),-1.32%,
CS(=O)(=O)/C(C#N)=C/c1cccn1S(=O)(=O)c1ccc([N+](=O)[O-])cc1,-2.66%,
CCOC(=O)N1CCC(NC(=O)CCc2cn(C)c3ccccc23)CC1,-26.7%,
COC(=O)Cc1c(C)c2ccc(OCC(=O)NCc3ccc4c(c3)OCO4)cc2oc1=O,,31.6 µM (active)
CCOc1cc(C(C(=O)NCC2CCCO2)N(C(=O)Cn2nnc3ccccc32)c2cccc(OC)c2)ccc1O (stereo unspecified),-0.295%,
CC(=O)OC[C@@H]1CN(Cc2ccccc2)C[C@H](n2cnc3c(NCc4ccco4)ncnc32)O1,-0.932%,
CC(=O)C[C@@H]1OC[C@H](CO)N1S(=O)(=O)c1ccc(C)cc1,0.114%,
OC(c1nnc(-c2ccccc2)o1)c1cccs1 (stereo unspecified),-0.78%,
Cc1cc(=O)oc2cc(OCC3CC(c4ccccc4Cl)=NO3)ccc12 (stereo unspecified),,28.2 µM (active)
CCOC(=O)N1CCC(NC(=O)Cc2cn(C)c3ccccc23)CC1,-21%,
c1ccc(-c2cc(-c3ccccc3)[nH]n2)cc1,-3.14%,
COC(=O)C[C@@H]1C=C[C@@H](NC(=O)c2ccc3c(c2)OCO3)[C@@H](CO)O1,-12%,
Cc1ccc(-c2nc(=N)sn2Cc2ccccc2)cc1,-3.16%,
Nc1nc2c(ncn2[C@@H]2O[C@H](CNCc3ccc(OCCCN4CCOCC4)cc3)[C@@H](O)[C@H]2O)c(=O)[nH]1,0.256%,
C=CCC[C@@H](CCCCC)OC(=O)/C=C/[C@@H](O)[C@H](O)C[C@H](O)CC=C,-1.79%,
COc1ccc(S(=O)(=O)N2CCOCC2)cc1NC(=O)CC1CC2CCC1C2 (stereo unspecified),-3.72%,
CCN1C(=O)[C@H]2[C@@H](c3ccc(SC4CCCCC4)c(OC)c3)N[C@@](Cc3ccccc3)(C(=O)OC)[C@H]2C1=O,,35.5 µM (active)
O=C1c2ccccc2C(=O)N1c1ccccc1S(=O)C(F)(F)F (stereo unspecified),-3.11%,
CCCS(=O)(=O)Nc1cccc(-c2cn3ccsc3n2)c1,-4.02%,
O=C(Nc1ccc(N2CCOCC2)cc1)c1cccc2c(-c3ccc(F)c(F)c3)coc12,24.2%,
